# Bioassay records (PubChem BioAssay)
# HT1080-NT tox – kills 2HG-producing HT-1080-NT fibrosarcoma cells; HT-1080-NT fibrosarcoma viability, CellTiter-Glo ATP luminescence, 48 h; Potency, µM (series often up to 46.1 µM), for inactives: at the highest dose activity, negative = less viability, usual class: cytotoxic; 360,000 compounds, 1.6% hits; AID 686970;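 note: NT is the 2HG producing partner of a matched IDH1 knockdown line; 0% = DMSO-treated cells and -100% = media-only wells without cells; nearly all actives have a fitted effect of over 55% in size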
#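 Viability of the 2HG-overproducing fibrosarcoma line after 48 hours of compound exposure at 37 degrees C was determined by luminescence with CellTiter-Glo, and concentration-effect curves were then fitted and categorized.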
# KB-V1 cytotox – KB-V1 MDR subline cytotoxicity | Potency, µM (top dose mostly 46.1 µM), most hits filed as cytotoxic | AID 1347076 | 400,000 compounds, 3.4% hits | KB-V1 MDR cells viability, CellTiter-Glo, 72 h; note: % is set by controls: 0 for no effect and ±100 for the full control effect; nearly all actives have a fitted effect of over 60% in size
#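 Readout: CellTiter-Glo luminescence, 10 min after addition. Cells: KB-V1 MDR subline, 72 h at 37 degrees C with compound. Analysis: corrected, normalized data fitted to concentration-effect curves.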
# KB-3-1 cytotox – kills parental KB-3-1 adenocarcinoma cells. KB-3-1 viability, CellTiter-Glo ATP luminescence, 72 h. Potency, µM (titrated, usually from 46.1 µM), hits mostly cytotoxic. 400,000 compounds, 1.4% hits; note: % is set by controls: 0 for no effect and ±100 for the full control effect; nearly all actives have a fitted effect of over 60% in size
#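 Cytotoxicity measured as CellTiter-Glo luminescence after 72 h at 37 C. Compound titrations were pinned onto drug-naive KB-3-1 parental adenocarcinoma cells grown in DMEM with 10% FBS, and normalized data fitted to concentration-response curves.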
# SW480 rerep – DNA re-replication induction in SW480 cells; SW480 DNA re-replication, Hoechst DNA content imaging, 48 h; Potency, µM (series often up to 46.1 µM), for inactives: top-dose re-replication activation, hits mostly activators; 340,000 compounds, 1.8% hits; note: % of control where 0% means no effect; nearly all actives have a fitted effect of over 55% in size
#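 Hoechst fluorescence of nuclei (405 nm excitation, 500-530 nm emission) measured by plate-scanning imager after 48 hr compound exposure at 37 C; re-replication scored as increased number of nuclei with elevated intensity.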
# MCF10A rerep – induces DNA re-replication in MCF 10a normal breast cells; MCF 10A DNA re-replication, Hoechst nuclear intensity, 48 h; Potency, µM (titrated, usually from 46.1 µM), inactives show top-dose activity, positive = re-replication, usual class: activators; 350,000 compounds, 2.9% hits; AID 624296; note: % of control where 0% means no effect; nearly all actives have a fitted effect of over 50% in size
# HT1080 IDH1KD tx – kills HT-1080 cells with IDH1 knockdown. HT-1080 IDH1 knockdown viability, ATP luminescence, 48 h. Potency, µM (titrated, usually from 46.1 µM), for inactives: at the top dose activity, negative = toxicity, usual class: cytotoxic. 360,000 compounds, 2% hits. AID 686971;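 note: 0% = DMSO wells and -100% = cell-free medium wells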
#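 IDH1KD HT-1080 cells, 750/well, RPMI + 5% FBS; compound pinned after 2 h settling; 48 h, 37 °C; CellTiter-Glo luminescence; % activity normalised to DMSO and no-cell wells; curves fitted, classed by r2 and efficacy.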
# An asterisk follows results filed as active; i = inactive; ? = inconclusive; . = not tested or not shown; [ ] = remark or other dose. Shown are actives, neighbours in structure and some others; about 8% of the full set was active somewhere. Calls come from the whole dose curve; as a rule, active = well fitted curve in the direction sought with a large enough effect; inconclusive = small, poorly fitted or top-dose-only effect, or another doubt; inactive = no such curve, though single readings can be large; an effect the other way counts as inactive or inconclusive. Potency is the fitted concentration of half-maximal effect.
SMILES,HT1080-NT tox,KB-V1 cytotox,KB-3-1 cytotox,SW480 rerep,MCF10A rerep,HT1080 IDH1KD tx
CCCC1=C(C(=O)OCC)C(c2ccc(OC)c(CSc3ccccn3)c2)C(C#N)=C(N)O1 (stereo not given),-6%,21µM*,i,14%,?,-8%
CSc1ccc(CCNC(=O)Cn2c(C)c3cnn(-c4ccccc4)c(=O)c3c2C)cc1,.,i,i,.,.,.
Cc1cccc(Nc2nc(N3CCN(C)CC3)nc(N)c2[N+](=O)[O-])c1,-1%,7.3µM*,i,-36%,-58%,4%
CNC(=S)N/N=C/c1c(C)nn(-c2cccc(Cl)c2)c1Cl,-21%,i,i,8%,12%,?
COc1cc(O)ccc1-c1nc2cc(C)ccn2c1Nc1ccccc1C,.,?,i,.,.,.
CC(/C=C/c1ccccc1)=N\NC(=O)CCc1ccccc1,12%,i,i,5%,-9%,0%
Cc1cccc(-n2nc(C)c(C(=O)N3CCN(c4ccccc4)CC3)c2-n2cccc2)c1,.,i,i,.,.,.
CC(=O)N1c2ccc(S(=O)(=O)N(C)CC(=O)N(Cc3ccccc3)C(C)C)cc2CC1C (stereo not given),.,i,i,.,.,.
O=C(/C=C/c1ccccc1)/C=C/c1ccccc1,-17%,?,?,21µM*,3.3µM*,?
O=S(=O)(c1ccc(OCC(O)CNC23CC4CC(CC(C4)C2)C3)c(Cl)c1)N1CCOCC1 (stereo not given),21µM*,?,?,16µM*,?,13µM*
Cc1cc(=O)[nH]c(N/N=C/c2ccc(-c3ccc(F)cc3)o2)n1,?,?,?,?,?,8.2µM*
Cc1cccc(CC(=O)Nc2ccc3nc(N4CCC(C)CC4)cc(C)c3c2)c1,.,i,i,.,.,.
COC(=O)c1c(NC(=O)CN2CCCc3ccccc32)sc(C)c1C,-6%,?,i,?,15µM*,-22%
NC(=O)c1cnn2c(C(F)(F)F)cc(-c3ccc(F)cc3)nc12,-10%,13µM*,i,-6%,11%,0%
CCc1nnc(NC(=O)c2ccccc2NC(=O)C2CCN(C(=O)c3ccco3)CC2)s1,.,i,?,.,.,.
C[C@]1(c2ccccc2)OC(C(=O)O)=CC1=O,.,.,.,-6%,1%,.
C=CCn1c(SCc2nc3cc(C(=O)OC)ccc3c(=O)[nH]2)nc2sc(CC)cc2c1=O,-5%,5.2µM*,i,7%,8%,-2%
COc1cc(CNn2c(C)n[nH]c2=S)cc(Cl)c1OCc1ccc(F)cc1,0%,?,i,-10%,-7%,14%
CCOc1ccc(CNC(=O)Cn2ncc3c(=O)oc4ccc(C)cc4c32)cc1,.,i,i,.,.,.
Cc1ccc(S(=O)(=O)c2nnn3c2nc(NCc2ccc4c(c2)OCO4)c2sccc23)cc1,.,i,i,.,.,.
FC(F)(F)c1cccc(-c2nnc(-c3ccccc3)c(N3CCOCC3)n2)c1,-21%[9.24 µM],i,i,10%,1%,-28%
COc1cc(C(C[N+](=O)[O-])c2c(C)cc3ccccn23)ccc1O (stereo not given),?,?,?,?,?,9.2µM*
COc1ccccc1-c1noc(-c2ccc(NC3CCCC3)c([N+](=O)[O-])c2)n1,.,i,i,.,.,.
COc1ccc(NC(=O)C2C3CCC4C(CCC32)C4(Cl)Cl)cc1 (stereo not given),1%,i,i,-31%,-40%,-11%
Cc1c(C)c2ccc(O)c(CN3CCN(C)CC3)c2oc1=O,27%,i,i,2%,-7%,28%
SMILES,HT1080-NT tox,KB-V1 cytotox,KB-3-1 cytotox,SW480 rerep,MCF10A rerep,HT1080 IDH1KD tx
COc1ccc(NCc2cccn2-c2nnc(N3CCCCCC3)s2)cc1,.,i,i,.,.,.
COCCN(C(=S)Nc1cccc(C)c1)C(C)c1cccs1 (stereo not given),3%,i,i,0%,-2%,7%
CN(C(=O)CSc1ncnc2sccc12)C1CCCCC1,13%,5.2µM*,i,-4%,3%,12%
Cc1ccc(C(C)C)c(OCC(=O)Nc2ccc3c(c2)nc(CCN2CCCCC2)n3C)c1,21µM*,?,i,?,?,16µM*
N#Cc1cc2c(nc1SCC(=O)Nc1sc3c(c1C#N)CCC3)CCCCC2,10%,i,i,18µM*,0.82µM*,-4%
CCOc1ccc(NC(=O)C(C)n2c(=O)cc(-c3ccccc3)c3c(C)nn(C)c32)cc1 (stereo not given),.,i,i,.,.,.
Cc1cc(C)n2nc(SCC(=O)N3CCCC3)nc2n1,3%,i,i,0%,-1%,-1%
O=C(Nc1ccon1)c1ccc(OC2CCCC2)cc1,0%,18µM*,i,-3%,2%,-2%
NC(=O)c1ccccc1NC(=O)/C=C/c1ccc(Cl)cc1,?,15µM*,i,-1%,18%,?
Cc1ccc(-c2csc3nc[nH]c(=O)c23)cc1,?,i,i,-57%,0%,13%
CCCCCCc1cc2cc(C(=O)NC)c(=N)oc2cc1O,4%,i,i,13µM*,?,23%
Cc1ccc(C)c(S(=O)(=O)N2CCN(c3ncccn3)CC2)c1,18µM*,?,?,2%,3%,?
COc1ccc(Nc2c3c(nc4ccccc24)CCC3)c(OC)c1,18µM*,4.1µM*,21µM*,?,?,16µM*
COc1ccc2c(CNCc3ccco3)c(C(=O)O)n(Cc3cccc(F)c3)c2c1,.,i,?,.,.,.
COc1ccccc1NS(=O)(=O)c1ccc(C(=O)N2CCCC(C(F)(F)F)C2)cc1 (stereo not given),-3%,i,i,-7%,17%,2%
CCOc1cc(/C=N/N=C/c2ccc(O)c(OCC)c2)ccc1O,-1%,i,i,-8%,9%,3%
O=C(Nc1ccccc1N1CCCCC1)c1cccc([N+](=O)[O-])c1,-1%,?,i,3%,-3%,-1%
COc1cc(OCc2ccccc2)c(C(=O)/C=C/c2ccc3c(c2)OCO3)c(OC)c1OC,-30%,?,?,?,15µM*,?
CCOc1ccc(NCc2nnc(SCc3ccc(Cl)cc3)n2-c2ccccc2)cc1,-9%,4.6µM*,?,25%,?,-19%
